HP1b binding inh: blocks HP1-beta chromodomain binding to methylated histone tails; P83916; AlphaScreen HP1-beta / biotin-H3K9me3 peptide binding; Potency, µM (highest dose often 114 µM), for the others: at the top dose activity change, negative = inhibition, most hits filed as inhibitors; 0.56% of 390,000 active; also: nearly all actives have a fitted effect of over 70% in size
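HP1-beta protein (50 nM final) preincubated 30 min at room temperature with biotinylated H3(1-18)K9me3 peptide (50 nM) in PBS pH 7.4, 0.01% Tween-20, then compound added for 30 min. AlphaScreen streptavidin donor/nickel chelate acceptor beads (10 ug/mL final), 30 min dark, luminescence read.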
BAZ2B inh: blocks human BAZ2B | Q9UIF8 | AlphaScreen BAZ2B-H3K14Ac peptide displacement | Potency, µM (top dose mostly 114 µM), inactives show at the highest dose activity change, negative = inhibition, actives largely listed as inhibitors | 4.4% of 360,000 active; also: % is scaled to controls: 0 for no effect and ±100 for the full control effect; nearly all actives have a fitted effect of over 60% in size
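Multi-concentration screen (max 110 uM) measuring displacement of acetylated histone H3 peptide from BAZ2B by AlphaScreen, using 50 nM protein, 50 nM peptide and 10 ug/mL streptavidin donor plus Ni-chelate acceptor beads.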
G9a block: G9a (human) methyltransferase inhibition; 8.8% of 350,000 active; G9a H3K9 monomethylation, AlphaScreen, 2 h; Potency, µM (top dose mostly 102 µM), inactives show at the highest dose activity, negative = inhibition, usual class: inhibitors; also: % is scaled to controls: 0 for no effect and ±100 for the full control effect; nearly all actives have a fitted effect of over 75% in size
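G9a (20 nM) was preincubated 15 min with compound, then reacted 2 h at room temperature with 500 nM biotin-H3K9 peptide and 20 µM SAM. Monomethyl-H3K9 detected by AlphaScreen using anti-H3K9me1 antibody.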
L3MBTL1 block: L3MBTL1 (human) inhibition; Q9Y468; AlphaScreen L3MBTL1–H3K9me1 peptide binding; Potency, µM (doses to about 57.1 µM), without a hit: at the highest dose activity, negative = inhibition, most hits filed as inhibitors; 0.66% of 230,000 active; AID 485360; also: % is scaled to controls: 0 for no effect and ±100 for the full control effect; nearly all actives have a fitted effect of over 60% in size
Target sequence (Q9Y468 whole entry, looked up): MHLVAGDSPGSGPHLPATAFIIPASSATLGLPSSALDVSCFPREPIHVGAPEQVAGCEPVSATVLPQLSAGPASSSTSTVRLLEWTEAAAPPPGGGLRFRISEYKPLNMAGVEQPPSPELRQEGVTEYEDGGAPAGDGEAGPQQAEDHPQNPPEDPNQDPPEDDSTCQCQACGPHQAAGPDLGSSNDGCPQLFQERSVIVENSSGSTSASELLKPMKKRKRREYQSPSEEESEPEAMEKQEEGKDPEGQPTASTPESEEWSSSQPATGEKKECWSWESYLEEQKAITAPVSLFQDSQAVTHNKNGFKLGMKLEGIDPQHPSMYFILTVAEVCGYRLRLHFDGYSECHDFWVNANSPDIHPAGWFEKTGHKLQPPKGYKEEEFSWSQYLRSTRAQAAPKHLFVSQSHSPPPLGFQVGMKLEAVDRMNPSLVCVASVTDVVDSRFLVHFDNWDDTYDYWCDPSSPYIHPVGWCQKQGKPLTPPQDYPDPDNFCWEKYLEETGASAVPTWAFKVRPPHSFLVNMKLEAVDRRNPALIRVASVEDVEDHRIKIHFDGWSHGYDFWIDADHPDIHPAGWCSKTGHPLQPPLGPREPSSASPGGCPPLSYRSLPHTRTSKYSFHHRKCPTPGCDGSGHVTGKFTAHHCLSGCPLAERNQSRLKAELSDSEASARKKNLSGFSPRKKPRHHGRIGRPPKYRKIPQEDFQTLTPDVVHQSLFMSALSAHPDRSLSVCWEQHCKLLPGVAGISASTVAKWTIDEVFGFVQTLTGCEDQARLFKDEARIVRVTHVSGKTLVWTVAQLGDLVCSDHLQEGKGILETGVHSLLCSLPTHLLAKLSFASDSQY
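AlphaScreen proximity signal between nickel-chelate acceptor and streptavidin donor beads (final 10 ug/mL) reports binding of 50 nM L3MBTL1 to 75 nM biotin-H3 K9me1 peptide; complex incubated with compounds 30 min at room temperature; cefsulodin titration as control.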
GLS inhibitor: blocks human kidney-isoform glutaminase activity; O94925; GLS enzymatic activity, qHTS titration; Potency, µM (series often up to 45.5 µM), without a hit: top-dose activity change, negative = inhibition, usual class: inhibitors; 0.21% of 410,000 active; AID 624170; also: % is scaled to controls: 0 for no effect and ±100 for the full control effect
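Human kidney-isoform GLS in 45 mM KH2PO4 pH 8.2, 0.02% Tween-20, with compound, started with 1mM L-Glutamine (added stock). Glutamate oxidase/HRP/Amplex red coupled fluorescence read at start and after 30 min at RT.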
JMJD2A Tudor: blocks the human JMJD2A Tudor domain; O75164; AlphaScreen JMJD2A-Tudor / H3K4me3 peptide binding; Potency, µM (highest dose often 114 µM), inactives show at the highest dose activity change, negative = inhibition, most hits filed as inhibitors; 4.4% of 390,000 active; also: % is scaled to controls: 0 for no effect and ±100 for the full control effect; nearly all actives have a fitted effect of over 50% in size
The depositor's hits bear a star; ? = inconclusive; / = not tested or not shown; [ ] = dose if it differs, or a comment. In the library only some 10% were active in any assay of this set; here they are far more common. Calls follow the shape of the dose curve; as a rule, active = well fitted curve in the direction sought with a large enough effect; inconclusive = small, poorly fitted or top-dose-only effect, or another doubt; inactive = no such curve, though single readings can be large; an effect the other way counts as inactive or inconclusive. Potency is read from the fitted curve at half-maximal effect.

SMILES | HP1b binding inh | BAZ2B inh | G9a block | L3MBTL1 block | GLS inhibitor | JMJD2A Tudor
CN(C)CCOc1ccccc1-c1ccccc1 | ? | 25µM* | -41%[2.33 µM] | / | 7% | 0.89µM*
COc1ccc(C(=O)N/C(=C/c2ccco2)C(=O)NCc2ccco2)cc1 | 22% | -13% | ? | / | -3% | -22%
COc1ccc(C2(CNC(=O)c3cccc([N+](=O)[O-])c3)CCOCC2)cc1 | 11% | -6% | -11% | 9% | 6% | -4%
CCCCn1c(N)c(N(CCC(C)C)C(=O)C(C)N2C(=O)c3ccccc3C2=O)c(=O)[nH]c1=O (stereo not given) | 14% | 9% | 13µM* | -2% | 5% | -5%
COc1ccc(C2(CNC(=O)c3cccc([N+](=O)[O-])c3)CCOCC2)cc1OC | 0% | 10% | -4%[59 µM] | -8% | -26% | 56µM*
COc1cc(OC)c(S(=O)(=O)NCc2ccco2)cc1S(=O)(=O)NCc1ccco1 | 14% | 3% | 3%[12.7 µM] | -2% | -2% | -26%
O=C(NN1C(=O)/C(=C/c2cccnc2)SC1=S)C(c1ccccc1)c1ccccc1 | -11% | -36% | ? | -12% | 1% | ?
COc1cc(C2C(C(=O)c3cc4ccccc4o3)=C(O)C(=O)N2c2cc(C)on2)cc(OC)c1OC (stereo not given) | 29% | -28%[57.1 µM] | 45µM* | / | -1% | -17%
Cn1c(C(=O)NCc2cccc(F)c2)cc2cc(S(=O)(=O)N3CCCCC3)ccc21 | 24%[57 µM] | -11% | 11%[59 µM] | / | 7% | -20%
CCOc1ccccc1C(=O)Nc1cccc2ccc(C)nc12 | 14% | -3% | -5%[59 µM] | / | -2% | -14%
O=C1C(=Cc2cccn2-c2ccc(O)cc2)C(=O)c2ccccc21 | 28% | ? | / | 2% | -4% | -7%
CCc1cccc(C)c1NC(=O)Cn1c(=O)cc(C)c2c(C)nn(-c3cccc(F)c3)c21 | -12% | -13% | 24%[59 µM] | / | 1% | -6%
Cc1ccc2c(c1)[C@H]1OCC[C@H]1[C@@H](c1ccncc1)N2 | 29% | 7% | ? | -3% | -11% | -4%
CCOc1cccc(NC(=O)/C(C#N)=C\c2cccnc2)c1 | 26% | ? | 71µM* | -4% | ? | -6%
Oc1c(Cl)cc(Cl)c2c1NCCC2 | 50µM* | ? | ? | -6% | 11µM* | 56µM*
Cc1ccc(-n2nc3c(N4CCC(C(=O)NCc5ccc(C)o5)CC4)nnc(C)c3c2C)cc1 | 42% | 50µM* | ? | / | -49% | 45µM*
CSc1ccc(CCNC(=O)CCc2c(C)nc3c4cccnc4nn3c2C)cc1 | 29% | -10% | 5%[59 µM] | / | 2% | -13%
Oc1c(Br)cc(/C=N/n2c(-c3ccccc3)n[nH]c2=S)cc1Br | 5% | ? | 1.3µM* | 2% | -48% | 3.2µM*
O=C(Cn1sc2ccccc2c1=O)NC12CC3CC(CC(C3)C1)C2 | ? | 11µM* | ? | / | ? | 2.8µM*
CCOc1ccc(C(=S)N2CCCC2)cc1 | 17% | 3% | 25%[2.33 µM] | / | -3% | -5%
Cc1ccc2c(-c3csc(N)n3)c[nH]c2c1 | / | -27% | 45µM* | / | / | /
O=[N+]([O-])c1cccc(/C=N/N2CCN(c3ccccn3)CC2)c1 | ? | -38% | 32µM* | 0% | 6% | -22%
Cc1ccc(-c2c(C#N)c(N)nc3c2CCCC3)o1 | 40% | ? | 7.9µM* | ? | 1% | -10%
COc1cccc(CN(C)CC(O)COc2cc(Cl)ccc2Cl)c1 (stereo not given) | ? | 56µM* | -17% | / | 6% | 6.3µM*
Cc1ccc2ccc(C)[n+](CCCS(=O)(=O)[O-])c2c1 | ? | -12% | -35% | / | 6% | -32%[11.4 µM]
SMILES | HP1b binding inh | BAZ2B inh | G9a block | L3MBTL1 block | GLS inhibitor | JMJD2A Tudor
CCCNC(=O)Cn1cnc2sc(C(=O)NCCN(CC)CC)c(C)c2c1=O | 20% | 0% | 79µM* | 2% | -2% | 5%
Cc1cc(C)c2nc(NNC(=O)c3ccc(S(=O)(=O)N4CCc5ccccc5C4)cc3)sc2c1 | -4% | ? | 40µM* | ? | 21% | ?
c1coc(-c2nc3ccccn3c2Nc2ccc3c(c2)OCCO3)c1 | ? | 45µM* | 13µM* | / | 9% | 56µM*
CCCOC(=O)c1cccc(NC(=O)c2cccnc2)c1 | 14% | 6% | 22%[59 µM] | -1% | 12% | -15%
CC(=O)c1cccc(NC(=O)c2noc3c2CCCC3)c1 | 40% | -1% | 5%[59 µM] | / | -7% | -8%
CC1CCCC(C)N1S(=O)(=O)c1ccc(NC(=O)CNC2CCCC2)cc1 (stereo not given) | 2% | -4% | 45µM* | / | 0% | -17%
O=C(CN(C1CCCCC1)S(=O)(=O)c1ccccc1)N1CCCC1 | 38% | -4% | 6%[12.7 µM] | -5%[11.4 µM] | 8% | -8%
Cc1cc2cc(C)c3nnc(SCC(=O)N4CCN(C(=O)c5ccco5)CC4)n3c2cc1C | 17% | / | / | / | 0% | -11%
CSc1cccc(NC(=S)N(CCCN2CCCC2)Cc2cccn2Cc2ccc(Cl)cc2)c1 | -14% | 25µM* | 35µM* | / | -16% | 20µM*
CCOc1ccc(CN2CCN(S(=O)(=O)c3ccc(NC(C)=O)cc3)CC2)cc1 | 35µM* | 25µM* | 22µM* | -6% | -19% | 7.9µM*
COc1cc(C(=S)N2CCCC2)ccc1OCc1ccccc1 | 54% | ? | / | -5% | 0% | -13%
CCOC(=O)/C=C/C(=O)Nc1ccc(S(=O)(=O)N(C)c2ccccc2)cc1 | 8% | -17% | 45µM* | / | 13% | -29%
CC(=O)N1CC=CC1(C)C(=O)NCc1cc(F)cc(C(F)(F)F)c1 (stereo not given) | 56% | -5% | 40µM* | 0% | 0% | 0%
Cc1ccc(C2=Nc3ccccc3N(CC(=O)Nc3ccccc3C)C(=O)C2)cc1C | -15% | -17% | 7%[59 µM] | / | -1% | -26%
C/C(=N\NC(N)=S)c1ccc2c(c1)OCCO2 | 9% | -3% | / | -1% | -15% | -15%
NC(=O)C1CCCc2c1n(Cc1ccccc1)c1ccccc21 (stereo not given) | -12% | -12% | 9% | / | 1% | -31%
O=c1cnc2cncnc2n1Cc1ccccc1Cl | / | / | 7%[0.501 µM] | / | / | /

Screening data as filed in PubChem.
